Pol III holo inh: qHTS Assay for Inhibitors of DNA Polymerase III Holoenzyme System; reconstituted DNA polymerase III holoenzyme replication, biochemical; Potency, µM (series often up to 57.1 µM), without a hit: at the highest dose activity change, negative = inhibition; 71,000 compounds, 0.25% hits; AID 603, 2007; further: potency means the concentration at half of the fitted maximal effect; on the % scale 0 is the no-effect control and ±100 the full control effect
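Reconstituted *E. coli* holoenzyme (0.35 nM Pol III, 1 nM beta, 154 nM SSB, 2 nM primase) was preincubated with compound for 15 min at RT. Synthesis on 1.4 nM ssM13Gori ran 35 min, then was stopped with PicoGreen/EDTA and read as dsDNA fluorescence.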
Hsp90 Hop PPI: qHTS Assay for Disrupters of an Hsp90 Co-Chaperone Interaction; Hsp90 C-terminal peptide / TPR2A (Hop) interaction, human; AlphaScreen TPR2A-His6 binding biotin-Hsp90 C-terminal peptide; Potency, µM (doses to about 57 µM), for inactives: at the top dose activity change, negative = inhibition; 71,000 compounds, 0.44% hits; active means well fitted curve in either direction with a large enough effect; inconclusive means small, poorly fitted or top-dose-only effect, or another doubt; further: potency means the concentration at half of the fitted maximal effect; on the % scale 0 is the no-effect control and ±100 the full control effect
YjeE inh: qHTS Assay for Inhibitors of YjeE. tRNA threonylcarbamoyladenosine biosynthesis protein TsaE (Escherichia coli (strain …. purified YjeE enzyme, qHTS inhibition assay. Potency, µM. 71,000 compounds, 0.05% hits
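Purified YjeE (10 uM) with BODIPY Texas Red-labeled ADP probe (2 uM); compounds pin-transferred, 15 min at room temperature. Binding inhibition read as decreased fluorescence polarization; ADP titration as control.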
BRCT PPI green: qHTS Assay for Inhibitors of BRCT-Phosphoprotein Interaction (Green Fluorophore); Breast cancer type 1 susceptibility protein (Homo sapiens), P38398; BRCA1 BRCT-phosphopeptide binding, green fluorescence polarization; Potency, µM (titrated, usually from 76.9 µM), inactives show at the highest dose activity change, negative = inhibition, hits mostly inhibitors; 75,000 compounds, 0.05% hits;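 further: potency means the concentration at half of the fitted maximal effect; plate controls were peptide without protein for full effect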
Target sequence (P38398 whole entry, looked up): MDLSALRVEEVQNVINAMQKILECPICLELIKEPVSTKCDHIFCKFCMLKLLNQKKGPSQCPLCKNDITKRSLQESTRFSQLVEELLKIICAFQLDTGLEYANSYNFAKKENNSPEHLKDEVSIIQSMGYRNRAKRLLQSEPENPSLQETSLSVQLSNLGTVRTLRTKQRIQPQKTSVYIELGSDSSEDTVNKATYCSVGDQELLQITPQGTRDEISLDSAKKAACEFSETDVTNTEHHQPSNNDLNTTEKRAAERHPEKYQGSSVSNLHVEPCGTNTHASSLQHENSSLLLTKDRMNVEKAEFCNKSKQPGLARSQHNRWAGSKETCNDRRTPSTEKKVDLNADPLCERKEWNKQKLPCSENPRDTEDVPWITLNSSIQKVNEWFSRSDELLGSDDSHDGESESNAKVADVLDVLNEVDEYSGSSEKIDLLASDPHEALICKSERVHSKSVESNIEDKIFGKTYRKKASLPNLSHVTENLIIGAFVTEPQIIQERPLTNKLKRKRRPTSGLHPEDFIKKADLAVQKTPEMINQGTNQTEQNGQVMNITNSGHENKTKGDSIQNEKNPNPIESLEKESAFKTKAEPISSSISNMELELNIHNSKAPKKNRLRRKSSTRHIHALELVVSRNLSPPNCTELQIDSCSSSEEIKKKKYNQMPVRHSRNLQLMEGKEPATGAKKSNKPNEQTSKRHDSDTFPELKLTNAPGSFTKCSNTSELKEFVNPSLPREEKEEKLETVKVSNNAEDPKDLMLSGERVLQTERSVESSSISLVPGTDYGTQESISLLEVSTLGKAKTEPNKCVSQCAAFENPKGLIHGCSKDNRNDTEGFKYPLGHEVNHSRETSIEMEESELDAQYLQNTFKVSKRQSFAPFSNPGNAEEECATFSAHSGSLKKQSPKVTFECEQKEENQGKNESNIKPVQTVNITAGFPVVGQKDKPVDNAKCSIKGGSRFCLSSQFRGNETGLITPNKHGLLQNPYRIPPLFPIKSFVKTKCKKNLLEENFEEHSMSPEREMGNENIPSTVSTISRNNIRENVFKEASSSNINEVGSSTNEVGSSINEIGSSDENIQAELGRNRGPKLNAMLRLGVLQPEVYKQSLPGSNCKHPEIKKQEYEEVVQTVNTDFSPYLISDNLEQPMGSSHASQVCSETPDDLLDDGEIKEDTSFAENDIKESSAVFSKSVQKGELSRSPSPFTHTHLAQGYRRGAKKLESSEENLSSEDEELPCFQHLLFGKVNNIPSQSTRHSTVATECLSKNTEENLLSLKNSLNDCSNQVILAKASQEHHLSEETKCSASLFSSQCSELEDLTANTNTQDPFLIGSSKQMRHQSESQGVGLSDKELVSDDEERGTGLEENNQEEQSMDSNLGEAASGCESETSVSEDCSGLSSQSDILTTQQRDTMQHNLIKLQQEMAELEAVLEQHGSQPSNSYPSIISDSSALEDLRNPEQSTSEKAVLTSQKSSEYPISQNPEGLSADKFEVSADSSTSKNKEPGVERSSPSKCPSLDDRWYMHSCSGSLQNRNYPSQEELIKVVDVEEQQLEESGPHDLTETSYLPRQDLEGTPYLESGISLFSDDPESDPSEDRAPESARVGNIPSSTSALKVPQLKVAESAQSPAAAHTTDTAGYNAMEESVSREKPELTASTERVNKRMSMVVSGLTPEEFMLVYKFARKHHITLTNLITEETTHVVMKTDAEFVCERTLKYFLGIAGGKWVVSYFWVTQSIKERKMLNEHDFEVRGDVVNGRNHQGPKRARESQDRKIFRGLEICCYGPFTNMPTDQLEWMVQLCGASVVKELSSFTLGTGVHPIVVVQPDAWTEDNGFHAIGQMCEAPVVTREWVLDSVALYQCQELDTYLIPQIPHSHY
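Compounds were incubated for 12 min at room temperature with a complex of 100 nM fluorescein-tagged pBACH1 decapeptide and 250 nM His-tagged BRCT protein. Buffer was phosphate pH 7.3 with EDTA, DTT and Tween 20. Disruption of binding lowers the polarization signal.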
Tau filament bind: qHTS Assay for Tau Filament Binding; Microtubule-associated protein tau (Homo sapiens), P10636; 71,000 compounds, 2% hits; Potency, µM (doses to about 57.1 µM), for the others: top-dose activity change, negative = inhibition; recombinant tau filaments, thioflavin S fluorescence, 15 h; filaments grown with octadecylsulfate alongside compound;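 further: potency means the concentration at half of the fitted maximal effect; on the % scale 0 is the no-effect control and ±100 the full control effect; actives lower thioflavin S fluorescence by blocking filaments or displacing dye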
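His-tagged recombinant human tau (exons 2, 3 and 10 included), 1 uM, was induced to fibrillize by 30 uM sodium octadecylsulfate with compound present. After 15 h at 37 C, thioflavine S fluorescence (ex 450, em 510 nm) was read.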
BRCT PPI red: qHTS Assay for Inhibitors of BRCT-Phosphoprotein Interaction (Red Fluorophore); AID 892, 2007; Breast cancer type 1 susceptibility protein (Homo sapiens), P38398; Potency, µM (doses to about 76.9 µM), for the others: at the top dose activity change, negative = inhibition, most hits filed as inhibitors; 75,000 compounds, 0.03% hits; BRCT-phosphopeptide binding, red fluorescence polarization; further: on the % scale 0 is the no-effect control and ±100 the full control effect
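Rhodamine-labelled pBACH1 10-mer (100 nM) bound to BRCT domain (100 nM) at pH 7.3; compounds incubated 12 min room temperature, polarization read. Free peptide defines full inhibition; unlabelled decapeptide titrated as control.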
tau ThS displ: Tau ThS binding assay; shares compounds with Tau filament bind; recombinant tau filaments, Thioflavin S fluorescence displacement; 60 compounds, 40% hits; Potency, µM; calls by dose curve
aSyn ThS displ: Alpha-synuclein ThS binding assay. shares compounds with Tau filament bind. Potency, µM. recombinant alpha-synuclein fibrils, ThS fluorescence displacement. 60 compounds, 40% hits; calls by dose curve
Abeta ThS displ: Beta amyloid ThS binding assay | Potency, µM | Abeta1-42 fibrillization, thioflavin S fluorescence, overnight 37 C | 60 compounds, 50% hits | shares compounds with Tau filament bind; calls by dose curve
* = called active by the depositor; i = inactive; ? = inconclusive; nt = no result given; [ ] = another dose, or the depositor's remark. An excerpt weighted towards active compounds, which were near 2.3% of everything screened. Unless noted, the call rests on the fitted dose curve; in most records, active means well fitted curve in the direction sought with a large enough effect; inconclusive means small, poorly fitted or top-dose-only effect, or another doubt; inactive means no such curve, though single readings can be large; an effect the other way counts as inactive or inconclusive.

SMILES	Pol III holo inh	Hsp90 Hop PPI	YjeE inh	BRCT PPI green	Tau filament bind	BRCT PPI red	tau ThS displ	aSyn ThS displ	Abeta ThS displ
Cc1ccc(/C=N/c2sc3c(c2C#N)CCC3)s1	-2%	-24%	i	-1%	2.5µM*	0%	i	?	i
Nc1ccccc1NC(=O)c1ccccc1	2%	?	i	-1%	i	-2%	i	i	i
CC(CN(C)C)NC(=O)c1ccc(Cc2nc3ccccc3[nH]2)cc1 (stereo not drawn)	nt	nt	nt	1%	nt	0%	nt	nt	nt
COc1ccc2[nH]cc(C(=O)CN3CCN(C4CCCCC4)CC3)c2c1	4%	0%	i	0%	-8%	1%	nt	nt	nt
CCN1CCN(c2nc(SC)nc3sc4c(c23)CC(C)(C)OC4)CC1	-7%	-9%	i	-1%	-1%	0%	nt	nt	nt
CCn1c(=O)[nH]c2cc(C(=O)N3CCN(c4ccccc4)CC3)ccc2c1=O	-5%	1%	i	0%	2%	0%	nt	nt	nt
CC[C@@H](c1ccccc1)n1c(=O)n2n(c1=O)[C@H]1[C@H](O)[C@H]3O[C@@H]3/C(=N/OCc3ccccc3)[C@@H]1CC2	nt	nt	nt	1%[15.4 µM]	nt	1%[15.4 µM]	nt	nt	nt
CCN1CCN(c2nc3ccccc3nc2C(C#N)C(=O)OC2CCCCC2)CC1 (stereo not drawn)	2%	-7%	i	4%	0.79µM*	2%	2.8µM*	1.8µM*	1.4µM*
CN(C)c1ccc(C(=C2C=CC(=[N+](C)C)C=C2)c2ccc(N(C)C)cc2)cc1	40µM*	?	5µM*	-2%[3.08 µM]	0.13µM*	-4%	0.18µM*	0.15µM*	0.15µM*
C[C@@H](CC(=O)O)[C@@H](N)C(=O)O	-2%	-5%	i	0%	?	1%	nt	nt	nt
Cc1ccc2nc(-c3ccc(N=Nc4cc(S(=O)(=O)O)c5ccccc5c4O)cc3)sc2c1S(=O)(=O)O	nt	nt	nt	nt	nt	nt	2.1µM*	9.5µM*	?
COC1=C(OC)C(=O)c2ccccc2C1=O	-5%	-24%	i	-2%	-21%	0%	nt	nt	nt
Cc1cc(C)cc(NC(=O)Cn2ncn3c(cc4ccccc43)c2=O)c1	1%	-25%	i	-2%	37%	0%	nt	nt	nt
O=C1c2ccccc2-c2onc3ccc(NCCCn4ccnc4)c1c23	354%	25µM*	25µM*	0.79µM*	0.13µM*	0.63µM*	5.5µM*	3.2µM*	2.2µM*
CC1(O)C(=O)C=C2C=C3CCCN3C=C2C1=O (stereo not drawn)	nt	nt	nt	-4%[15.4 µM]	nt	-1%[15.4 µM]	nt	nt	nt
O=c1cnc2cnc(N3CCNCC3)nc2n1C1CC1	-9%	-5%	i	-2%	10%	0%	nt	nt	nt
c1cc2c3c(cccc3c1)NC1(CCCCCC1)N2	-20%	-25%	i	0%	2.5µM*	-1%	?	6.3µM*	2.2µM*
Cc1ccc2nc(-c3ccc(N)cc3)sc2c1S(=O)(=O)O	?	-2%	i	14%	-5%	0%	nt	nt	nt
COc1ccc2nc(/N=C\N(C)C)sc2c1	-2%	-6%	i	-4%	-13%	0%	nt	nt	nt
Cc1cc(C)c2nc(N3CCCC(C(=O)NCCN4CCOCC4)C3)sc2c1 (stereo not drawn)	-2%	1%	i	1%	-34%	0%	i	i	i
COC(=O)C/C=C/C(C)C(OC)c1ccccc1Br (stereo not drawn)	nt	nt	nt	-3%[15.4 µM]	nt	0%[15.4 µM]	nt	nt	nt
CC1(C)CC(=O)C(C(=O)CCCCC(=O)C2C(=O)CC(C)(C)CC2=O)C(=O)C1	1%	-2%	i	2%	-36%	-1%	i	i	i
O=C(C1CCCN(S(=O)(=O)c2cccc3nonc23)C1)N1CCC(Cc2ccccc2)CC1 (stereo not drawn)	0%	-17%	i	9%	3.2µM*	0%	?	i	i
COc1cc(CNC(=O)CCCC/C=C\C(C)C)ccc1O	0%	?	i	0%	?	1%	nt	nt	nt
CCOC(=O)C1=C(C)NC(C)=C(C(=O)OC)[C@@H]1c1cccc([N+](=O)[O-])c1	-8%[25.6 µM]	-3%[26 µM]	i	-1%[34.4 µM]	-27%[25.6 µM]	-1%[34.4 µM]	nt	nt	nt
SMILES	Pol III holo inh	Hsp90 Hop PPI	YjeE inh	BRCT PPI green	Tau filament bind	BRCT PPI red	tau ThS displ	aSyn ThS displ	Abeta ThS displ
COc1ccc2nc(N=Nc3ccc(N(C)C)cc3)sc2c1	nt	nt	nt	nt	nt	nt	0.1µM*	i	0.1µM*
Cc1ccccc1Cn1ccc(NC(=O)c2cnn3c(C(F)(F)F)cc(-c4ccco4)nc23)n1	-10%	-9%	i	-9%	2.5µM*	-1%	?	2.6µM*	6.7µM*
COc1cc(OC)c(/C=C2/C(=O)Nc3ccccc32)c(OC)c1	-3%	-19%	i	-2%	-29%	-1%	i	i	i
Cc1cccn2c(=O)c3cc(C(=O)NCCN4CCOCC4)c(=N)n(CCc4ccccc4)c3nc12	-28%	-27%	i	-2%	0.5µM*	-1%	i	?	i
C=CCOC(=O)C(C#N)c1nc2ccccc2nc1N1CCN(c2ccccc2OC)CC1 (stereo not drawn)	-3%	?	i	1%	2.5µM*	-1%	4µM*	1.4µM*	1.1µM*
CCCCCCCC/C=C\CCCCCCCC(=O)NCCc1ccc(O)c(O)c1	0%	?	i	-4%	-9%	-3%	nt	nt	nt
CC(=O)OCC1OC(C#CCCc2ccccc2)C=CC1OC(C)=O (stereo not drawn)	nt	nt	nt	1%[15.4 µM]	nt	0%[15.4 µM]	nt	nt	nt
O=S(=O)(O)c1ccc2c(N=Nc3cccc4ccccc34)c(O)c(S(=O)(=O)O)cc2c1	-9%[11.4 µM]	-29%[11 µM]	i	-25%[15.4 µM]	-11%[11.4 µM]	-18%[15.4 µM]	nt	nt	nt
COCCCn1c(=N)c(C(=O)NCC2CCCO2)cc2c(=O)n3cccc(C)c3nc21 (stereo not drawn)	-14%	-4%	i	-1%	9%	-1%	?	?	?
Cc1ccc(OC2C(O)COC2/C=C/C#Cc2ccc(C(C)(C)C)cc2)cc1 (stereo not drawn)	nt	nt	nt	1%[15.4 µM]	nt	-1%[15.4 µM]	nt	nt	nt

Screening data: PubChem BioAssay, National Center for Advancing Translational Sciences (NCATS)
